Data: ChEMBL document CHEMBL3988442, “University of Dundee, Small-Polar-MMV Screening Library” (2021)

Columns and labels:
[1] = molecular target: T1, Aspartate--tRNA(Asp/Asn) ligase (Mycobacterium tuberculosis (strain ATCC 25618 / H37Rv)) (UniProt P9WFW3); assay: Assay for Asp RNA synthetase-1 from Mycobacterium tuberculosis; type: functional; set-up: scale not given: direction of the effect not stated beside the values; conditions: 30 µM; also: in the data most compounds retested in dose-response had high values
T1 sequence (whole entry): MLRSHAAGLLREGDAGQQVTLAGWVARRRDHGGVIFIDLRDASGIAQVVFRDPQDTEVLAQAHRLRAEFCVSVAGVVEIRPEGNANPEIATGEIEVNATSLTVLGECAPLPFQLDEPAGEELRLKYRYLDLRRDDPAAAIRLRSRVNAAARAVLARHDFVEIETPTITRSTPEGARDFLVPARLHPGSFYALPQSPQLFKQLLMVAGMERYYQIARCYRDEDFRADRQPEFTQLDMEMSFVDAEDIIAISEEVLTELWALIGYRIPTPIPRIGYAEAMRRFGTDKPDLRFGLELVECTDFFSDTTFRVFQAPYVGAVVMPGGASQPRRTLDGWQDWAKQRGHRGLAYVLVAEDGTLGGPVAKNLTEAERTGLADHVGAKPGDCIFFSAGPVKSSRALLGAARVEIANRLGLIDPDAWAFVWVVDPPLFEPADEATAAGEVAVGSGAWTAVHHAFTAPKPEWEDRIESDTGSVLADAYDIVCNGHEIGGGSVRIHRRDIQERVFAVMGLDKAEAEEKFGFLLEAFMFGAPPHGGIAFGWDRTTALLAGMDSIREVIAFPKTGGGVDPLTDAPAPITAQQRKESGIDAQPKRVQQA

[2] = molecular target: Shiga toxin 2 (Escherichia coli O157:H7) (UniProt P09385+P09386); assay: E. coli 0.157:H7 Shiga Toxin SOP - stx2 screening assay; type: functional; set-up: scale not given: direction of the effect not stated beside the values; conditions: 30 µM

SMILES | Percent Effect [1] [%] | Percent Effect [2] [%]
O=C(NC1COC2(CCN(Cc3ccccn3)CC2)C1)c1ccccn1 (stereo not drawn) | -7.74 | -29.1
COc1ccccc1OCC(=O)Nc1ncccc1OC(F)F | 3.04 | -12
O=C(NCc1ccco1)[C@H]1C[C@H]2OCC[C@H]2N(C(=O)c2ccco2)C1 | 3.58 | 6.55
C=Cn1ncc(CN2C[C@@H]3CCCN3C[C@@H]2Cc2ccccc2)c1C | -6.18 | 2.92
CC(OCC1CC1)C(=O)N1CCCN(c2ncccc2C#N)CC1 (stereo not drawn) | 2.42 | 27.5
CC(C)c1nc(CN2CCCCC2)cs1 | -3.66 | 7.17
Cc1cncc(C2CCCN(C(=O)c3ccc(C)[nH]c3=O)C2)n1 (stereo not drawn) | 0.25 | -13
COCc1nc(C(=O)NS(=O)(=O)c2cc(F)ccc2F)cs1 | -0.5 | -51.5
CC(NC(=O)N1CCC(OCc2ccccc2)CC1)c1nncn1C (stereo not drawn) | -3.22 | 3.46
CN(C)C(=O)Cc1ccc(NC(=O)NC2CCCCC2)cc1 | -1.13 | 1.55
COCCOCc1cccc(NC(=O)N2CCCC2c2ccncc2)c1 (stereo not drawn) | -1.56 | 18.6
Cc1cnn(CCC(=O)N2CCCC(c3cc(C(N)=O)[nH]n3)C2)c1 (stereo not drawn) | -2.86 | -13.8
CNS(=O)(=O)Cc1ccc(CNC(=O)Nc2cn[nH]c2)cc1 | -0.228 | -4.62
Cc1ccc(CNC(=O)CCSCc2csc(C)n2)cn1 | -3.37 | -2.37
CC(CNC(=O)N1CCN(CC(F)F)CC1)Cc1cccs1 (stereo not drawn) | -1.76 | 0.53
CCc1nc(COc2ccc(OCc3cnn(C)c3)cc2)no1 | 0.524 | -31
CC(C)(C)c1noc(CN2CCCN(Cc3cccs3)CC2)n1 | -4.01 | -1.06
CSc1ccccc1CN1CCCn2nc(CNC(=O)N(C)C)cc2C1 | 2.53 | -34.2
CN(Cc1ccco1)[C@@H]1CN(C(=O)c2ccnnc2)[C@@H]2CCCO[C@H]12 | -2.73 | -1.33
